For test [1], the target named is Rap guanine nucleotide exchange factor 3 (Homo sapiens) (UniProt O95398). The test can be described thus: Confirmatory qHTS for antagonist of cAMP-regulated guanine nucleotide exchange factor 3 (EPAC1) (AID 1645880). Also: nearly all actives have a fitted effect of over 55% in size. Also: potency is read from the fitted curve at half-maximal effect.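 As to activity, negative = inhibition: plate controls were DMSO only for no effect and full effect of the ATA control for full effect.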 The settings on record: EPAC1 Rap1B-BODIPY-GDP exchange, fluorescence; activity, negative = inhibition: at 115 µM (top of the series). The gist of the method:
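Nucleotide exchange uses 100 nM EPAC1, 250 nM RAP1B-BODIPY-GDP and 50 uM GDP, with compounds in a concentration-titration series. After 5 min at room temperature, fluorescence (480 nm ex/540 nm em) is read every 5 min for 30 min. Data are normalized to control ATA and DMSO.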

Test [2] shares this target. As to the kind of experiment: Confirmatory qHTS for agonist of cAMP-regulated guanine nucleotide exchange factor 3 (EPAC1) (AID 1645881). Also: nearly all actives have a fitted effect of over 75% in size. Also: potency is read from the fitted curve at half-maximal effect.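 As to activation: EPAC1 catalysed release of BODIPY-GDP from Rap1B seen as fluorescence loss; 100% = effect of cAMP agonist control.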
For test [3], the target named is Rap guanine nucleotide exchange factor 4 (Homo sapiens) (UniProt Q8WZA2). The test can be described thus: Confirmatory qHTS for agonist of cAMP-regulated guanine nucleotide exchange factor 4 (EPAC2) (AID 1645884).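 Also: nucleotide exchange releases bodipy-GDP from Rap1 and this lowers its fluorescence; nearly all actives have a fitted effect of over 65% in size.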 Also: potency is read from the fitted curve at half-maximal effect. As to activation: % is scaled to controls: 0 for no effect and ±100 for the full control effect.
Rap guanine nucleotide exchange factor 4 (Homo sapiens), sequence (Q8WZA2 whole entry, looked up): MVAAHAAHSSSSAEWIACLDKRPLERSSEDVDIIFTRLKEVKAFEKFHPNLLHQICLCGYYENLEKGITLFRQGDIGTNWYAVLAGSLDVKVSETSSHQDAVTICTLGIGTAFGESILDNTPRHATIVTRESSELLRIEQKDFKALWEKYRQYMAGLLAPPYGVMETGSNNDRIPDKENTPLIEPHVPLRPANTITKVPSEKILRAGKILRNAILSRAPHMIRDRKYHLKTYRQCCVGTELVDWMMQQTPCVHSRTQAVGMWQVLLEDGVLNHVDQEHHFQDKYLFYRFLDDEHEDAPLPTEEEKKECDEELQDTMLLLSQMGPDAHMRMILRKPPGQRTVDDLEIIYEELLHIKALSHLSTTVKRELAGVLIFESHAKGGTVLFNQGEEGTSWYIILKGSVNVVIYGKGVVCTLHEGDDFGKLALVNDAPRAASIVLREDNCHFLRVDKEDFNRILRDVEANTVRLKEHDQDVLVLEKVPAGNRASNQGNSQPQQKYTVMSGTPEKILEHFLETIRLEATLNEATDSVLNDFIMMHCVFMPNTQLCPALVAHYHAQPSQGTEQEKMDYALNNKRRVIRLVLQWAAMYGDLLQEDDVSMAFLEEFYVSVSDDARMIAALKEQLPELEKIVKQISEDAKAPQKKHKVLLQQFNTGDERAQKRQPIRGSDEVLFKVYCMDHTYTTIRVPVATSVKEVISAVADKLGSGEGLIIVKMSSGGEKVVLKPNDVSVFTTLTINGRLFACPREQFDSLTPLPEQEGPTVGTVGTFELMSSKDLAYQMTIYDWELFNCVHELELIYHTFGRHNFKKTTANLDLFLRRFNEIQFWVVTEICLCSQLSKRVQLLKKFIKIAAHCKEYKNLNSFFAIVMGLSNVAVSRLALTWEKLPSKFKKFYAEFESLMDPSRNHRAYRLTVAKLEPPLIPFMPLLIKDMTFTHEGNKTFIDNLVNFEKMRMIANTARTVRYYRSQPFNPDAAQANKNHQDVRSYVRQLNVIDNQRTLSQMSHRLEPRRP
Test [4] shares this target. As to the kind of experiment: Confirmatory qHTS for antagonist of cAMP-regulated guanine nucleotide exchange factor 4 (EPAC2) (AID 1645885). Also: nearly all actives have a fitted effect of over 25% in size. Also: potency is read from the fitted curve at half-maximal effect. As to activity change, negative = inhibition: % is scaled to controls: 0 for no effect and ±100 for the full control effect.
Test [5] has as its target Rap guanine nucleotide exchange factor 3 (Homo sapiens) (UniProt O95398). The test can be described thus: Counterscreen qHTS for agonist of cAMP-regulated guanine nucleotide exchange factor 3 (EPAC1) (AID 1645889). Also: % of control where 0% means no effect; nearly all actives have a fitted effect of over 40% in size. The gist of the method: (§1)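 Rap1B-BODIPY-GDP 250 nM + GDP 50 uM; cpds 7-pt, final 9.74 nM–152 uM (activator mode) or from 7.32 nM upwards (inhibitor mode); RT; FI 480/540 nm at 5 and 30 min, then ± cAMP, reread.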

Test [6] addresses Tumor susceptibility gene 101 protein (Homo sapiens) (UniProt Q99816). As to the kind of experiment: qHTS Assay for Iinhibitors of HIV-1 Budding by Blocking the Interaction of PTAP/TSG101: Hit Validation (AID 651600). Also: nearly all actives have a fitted effect of over 70% in size. Also: potency is read from the fitted curve at half-maximal effect. As to activity change, negative = inhibition: % is scaled to controls: 0 for no effect and ±100 for the full control effect. The gist of the method: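 Displacement of a FITC-labeled PTAP-motif peptide (50 nM) from the Tsg101 binding domain (10 uM) was monitored by fluorescence polarization after a 20 min room-temperature incubation.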

Test [7] deals with Rap guanine nucleotide exchange factor 3 (Homo sapiens) (UniProt O95398). As to the kind of experiment: Counterscreen qHTS for antagonist of cAMP-regulated guanine nucleotide exchange factor 3 (EPAC1) (AID 1645888).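 Also: fluorescence loss as bound BODIPY-GDP is released from Rap1B; % of control where 0% means no effect.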 The gist of the method: as §1
Rap guanine nucleotide exchange factor 3 (Homo sapiens), sequence (O95398 whole entry, looked up): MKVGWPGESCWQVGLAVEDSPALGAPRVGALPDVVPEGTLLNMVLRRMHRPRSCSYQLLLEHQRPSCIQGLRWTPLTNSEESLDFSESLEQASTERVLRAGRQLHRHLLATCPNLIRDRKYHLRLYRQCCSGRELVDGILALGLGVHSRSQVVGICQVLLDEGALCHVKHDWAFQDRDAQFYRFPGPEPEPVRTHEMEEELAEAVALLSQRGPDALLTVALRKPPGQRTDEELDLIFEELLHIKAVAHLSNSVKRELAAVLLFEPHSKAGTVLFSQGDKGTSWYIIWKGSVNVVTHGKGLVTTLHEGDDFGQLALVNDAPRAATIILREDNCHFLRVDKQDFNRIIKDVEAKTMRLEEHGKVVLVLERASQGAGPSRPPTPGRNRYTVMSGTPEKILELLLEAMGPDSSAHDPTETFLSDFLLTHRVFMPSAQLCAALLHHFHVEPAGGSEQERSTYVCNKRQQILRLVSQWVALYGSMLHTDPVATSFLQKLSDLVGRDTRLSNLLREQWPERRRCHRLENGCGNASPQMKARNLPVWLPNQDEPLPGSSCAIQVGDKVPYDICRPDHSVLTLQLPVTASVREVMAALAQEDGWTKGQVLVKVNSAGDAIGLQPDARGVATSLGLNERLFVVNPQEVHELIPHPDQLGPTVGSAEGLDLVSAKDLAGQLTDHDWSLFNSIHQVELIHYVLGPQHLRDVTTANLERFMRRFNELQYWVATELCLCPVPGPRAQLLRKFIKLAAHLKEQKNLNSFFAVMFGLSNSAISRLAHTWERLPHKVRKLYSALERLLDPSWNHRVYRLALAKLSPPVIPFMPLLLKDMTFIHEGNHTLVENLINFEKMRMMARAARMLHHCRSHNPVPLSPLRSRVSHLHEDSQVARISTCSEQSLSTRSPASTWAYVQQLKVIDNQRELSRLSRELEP
Test [8] deals with Phosphoglycerate kinase, glycosomal (Trypanosoma brucei brucei) (UniProt P07378). The test can be described thus: qHTS for inhibitors of Phosphogylcerate Kinase: Hit Validation Screen (AID 686980). Also: potency is read from the fitted curve at half-maximal effect; nearly all actives have a fitted effect of over 65% in size. The conditions noted are these: TbPGK coupled GAPDH assay, Kinase-Glo luminescence. In short, it runs like this:
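Luminescent ATP detection (Kinase-Glo Plus) follows a 60-minute room-temperature incubation, with wells lacking PGK as controls. Buffer: 100 mM TEA (pH 7.6), 5 mM MgCl2, 0.01% Tween-20. Coupling enzyme GAPDH (100 nM final) supplies unstable 1,3-BPG in-well.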

Test [9] addresses DNA polymerase iota (Homo sapiens) (UniProt Q9UNA4). As to the kind of experiment: qHTS for Inhibitors of Polymerase Iota: Confirmatory Assay for Cherry-picked Compounds (AID 720496). Also: potency is read from the fitted curve at half-maximal effect. The conditions noted are these: Pol iota primer extension, TAMRA/BHQ fluorescence. The gist of the method:
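Step 1: 10 nM Pol iota with compound, 15 min, room temperature. Step 2: 50 nM final quenched DNA substrate added. Step 3: fluorescence (ex 525, em 598 nm) read at 0 and after 10 min.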

For test [10], the target named is Flap endonuclease 1 (Homo sapiens) (UniProt P39748). The test can be described thus: qHTS Assay for the Inhibitors of FEN1: Confirmatory Assay for Cherry-picked Compounds (AID 720498). Also: potency is read from the fitted curve at half-maximal effect; nearly all actives have a fitted effect of over 60% in size. The conditions noted are these: FEN1 flap cleavage, TAMRA/BHQ2 fluorogenic DNA substrate. In short, it runs like this: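 FEN1 at 10 nM was preincubated with compound for 15 min at room temperature, then 50 nM (final) double-flap DNA substrate was added. TAMRA fluorescence released from the BHQ-2-quenched flap was read at 0 and 15 min (ex 525/em 598 nm).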
Flap endonuclease 1 (Homo sapiens), sequence (P39748 whole entry, looked up): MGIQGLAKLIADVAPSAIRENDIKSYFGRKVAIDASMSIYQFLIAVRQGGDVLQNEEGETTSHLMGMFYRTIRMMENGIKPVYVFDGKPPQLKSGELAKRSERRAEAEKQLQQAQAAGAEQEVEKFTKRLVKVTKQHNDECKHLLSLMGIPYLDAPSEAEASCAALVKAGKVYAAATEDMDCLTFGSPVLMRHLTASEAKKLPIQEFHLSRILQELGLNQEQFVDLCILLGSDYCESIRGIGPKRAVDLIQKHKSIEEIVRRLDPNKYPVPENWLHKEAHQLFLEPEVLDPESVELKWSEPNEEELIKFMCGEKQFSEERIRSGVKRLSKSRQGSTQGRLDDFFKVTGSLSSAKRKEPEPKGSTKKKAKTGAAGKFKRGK

For test [11], the target named is DNA polymerase eta (Homo sapiens) (UniProt Q9Y253). The test can be described thus: qHTS for Inhibitors of Polymerase Eta: Confirmatory Assay for Cherry-picked Compounds (AID 720502). Also: potency is read from the fitted curve at half-maximal effect. The settings on record: Pol eta primer extension, TAMRA/BHQ fluorescence, 10 min. In short, it runs like this: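 Strand-displacement fluorescence (525 nm excitation, 598 nm emission) was read kinetically at 0 and 10 min after adding 50 nM final TAMRA-reporter/BHQ-2-template substrate. Beforehand, 10 nM Pol eta had been exposed to compound for 15 min at room temperature.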
DNA polymerase eta (Homo sapiens), sequence (Q9Y253 whole entry, looked up): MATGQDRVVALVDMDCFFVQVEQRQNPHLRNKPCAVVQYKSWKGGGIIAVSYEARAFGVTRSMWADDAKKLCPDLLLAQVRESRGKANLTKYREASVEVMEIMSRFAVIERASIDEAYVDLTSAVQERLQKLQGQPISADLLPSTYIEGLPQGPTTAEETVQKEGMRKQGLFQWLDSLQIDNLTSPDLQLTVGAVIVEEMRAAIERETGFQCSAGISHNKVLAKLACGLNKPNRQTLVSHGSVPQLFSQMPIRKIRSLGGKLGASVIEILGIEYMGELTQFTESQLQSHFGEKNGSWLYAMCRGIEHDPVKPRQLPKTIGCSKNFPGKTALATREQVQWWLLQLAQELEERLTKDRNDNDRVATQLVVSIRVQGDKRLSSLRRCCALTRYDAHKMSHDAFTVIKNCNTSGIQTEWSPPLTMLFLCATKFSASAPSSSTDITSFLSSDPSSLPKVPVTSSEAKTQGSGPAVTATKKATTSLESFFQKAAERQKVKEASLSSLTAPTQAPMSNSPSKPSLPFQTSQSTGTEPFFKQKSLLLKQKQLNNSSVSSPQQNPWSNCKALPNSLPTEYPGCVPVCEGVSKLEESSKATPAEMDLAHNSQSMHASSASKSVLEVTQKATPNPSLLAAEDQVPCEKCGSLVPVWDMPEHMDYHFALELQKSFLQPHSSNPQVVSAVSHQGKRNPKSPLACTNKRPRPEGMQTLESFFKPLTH

Results filed as inconclusive are left out. A number with no mark means an inactive call. This is one part of the list. Active and inactive are the calls of the source. Calls follow the shape of the dose curve; as a rule, active = well fitted curve in the direction sought with a large enough effect; inconclusive = small, poorly fitted or top-dose-only effect, or another doubt; inactive = no such curve, though single readings can be large; an effect the other way counts as inactive or inconclusive.

Tumor susceptibility gene 101 protein (Homo sapiens), sequence (Q99816 whole entry, looked up, the tested form may be a part): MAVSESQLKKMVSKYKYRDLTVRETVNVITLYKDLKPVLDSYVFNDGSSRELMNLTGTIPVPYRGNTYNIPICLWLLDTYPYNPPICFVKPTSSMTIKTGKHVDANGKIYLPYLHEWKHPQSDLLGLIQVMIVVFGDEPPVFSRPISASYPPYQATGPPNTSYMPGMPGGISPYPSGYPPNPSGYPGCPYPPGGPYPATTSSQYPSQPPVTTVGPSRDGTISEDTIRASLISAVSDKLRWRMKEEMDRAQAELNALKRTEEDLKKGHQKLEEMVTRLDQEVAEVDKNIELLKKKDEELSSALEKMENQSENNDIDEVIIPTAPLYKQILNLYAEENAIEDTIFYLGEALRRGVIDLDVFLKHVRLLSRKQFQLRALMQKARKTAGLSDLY
Phosphoglycerate kinase, glycosomal (Trypanosoma brucei brucei), sequence (P07378 whole entry, looked up): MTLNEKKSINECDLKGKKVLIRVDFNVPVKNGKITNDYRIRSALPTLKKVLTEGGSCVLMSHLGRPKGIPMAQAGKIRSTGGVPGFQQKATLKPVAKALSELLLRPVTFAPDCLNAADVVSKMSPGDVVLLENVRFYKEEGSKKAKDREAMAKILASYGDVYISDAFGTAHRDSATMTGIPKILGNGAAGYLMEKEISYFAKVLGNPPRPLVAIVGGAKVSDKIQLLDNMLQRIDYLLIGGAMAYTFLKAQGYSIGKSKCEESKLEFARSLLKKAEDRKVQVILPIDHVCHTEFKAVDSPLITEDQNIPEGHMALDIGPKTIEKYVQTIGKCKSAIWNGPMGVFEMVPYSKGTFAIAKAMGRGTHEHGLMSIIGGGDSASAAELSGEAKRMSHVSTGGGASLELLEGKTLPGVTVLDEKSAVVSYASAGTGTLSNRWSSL
DNA polymerase iota (Homo sapiens), sequence (Q9UNA4 whole entry, looked up): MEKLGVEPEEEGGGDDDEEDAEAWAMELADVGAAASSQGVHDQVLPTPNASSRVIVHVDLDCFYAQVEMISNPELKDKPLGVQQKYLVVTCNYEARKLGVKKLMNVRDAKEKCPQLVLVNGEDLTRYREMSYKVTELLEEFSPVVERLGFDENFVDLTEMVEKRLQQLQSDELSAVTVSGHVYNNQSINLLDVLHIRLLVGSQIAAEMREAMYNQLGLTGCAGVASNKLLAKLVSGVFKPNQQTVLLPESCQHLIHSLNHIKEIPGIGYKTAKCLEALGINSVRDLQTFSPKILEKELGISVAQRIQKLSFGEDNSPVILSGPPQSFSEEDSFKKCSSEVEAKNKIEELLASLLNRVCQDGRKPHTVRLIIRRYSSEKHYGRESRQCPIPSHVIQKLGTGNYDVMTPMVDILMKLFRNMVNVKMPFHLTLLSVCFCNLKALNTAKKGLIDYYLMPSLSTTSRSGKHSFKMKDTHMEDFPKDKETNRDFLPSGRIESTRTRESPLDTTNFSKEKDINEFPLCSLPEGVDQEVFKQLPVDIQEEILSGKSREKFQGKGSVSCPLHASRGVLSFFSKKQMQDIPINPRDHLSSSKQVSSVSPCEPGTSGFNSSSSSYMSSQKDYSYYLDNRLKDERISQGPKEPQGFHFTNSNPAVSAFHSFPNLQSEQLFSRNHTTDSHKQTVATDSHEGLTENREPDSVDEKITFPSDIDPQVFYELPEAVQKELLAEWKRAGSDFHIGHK

Regarding `Cc1cc(/C=C2\SC(=S)NC2=O)cc(C)c1O`, the Potency in test [1] was 33.8 µM (active); in test [4], 0.675 µM (active). The Potency result in [2], in test [3] and in test [5] was “inactive” in each case.
Turning to `COc1cccc(NC(=O)/C(C#N)=C/c2ccc(-c3ccc(C)cc3)o2)c1`, the Potency entry in test [6], in [1], in [2], in [3], in test [4] and in test [7] was “inactive” each time.
Turning to `COc1ccc(-c2c(-c3ccccc3OC)oc3ccccc23)cn1`, the Potency result in test [1], in test [2] and in test [4] was “inactive” throughout. Besides, the activation in [3] was 1.88% [at 17.1 µM, percent relative to cAMP agonist control]; in test [5], 7.21% [at 30.8 µM].
For the compound `CCOc1ccc(NC(=O)c2ccc(NC(=O)COC(=O)c3ccc(NC(=O)CC#N)cc3)cc2)cc1`, the Potency was 8.19 µM (active) in test [8], 4.74 µM (active) in test [9], 67.5 µM (active) in [10] and 75.7 µM (active) in [11]. For the same compound, the Potency entry in test [1], in [2], in [3], in [4] and in [7] was “inactive” throughout.
Consider `COc1ccc(S(=O)(=O)Nc2c(C)nn(C)c2C)cc1Br`, for which the Potency result in test [1], in test [2], in test [3], in [4] and in [5] was “inactive” each time.
Turning to `COc1ccc(C2CCc3cc4c(cc3C2=NO)OCO4)cc1OC` (stereo unspecified), the Potency result in test [1], in test [2] and in [4] was “inactive” throughout. Besides, the activation in [3] was 6.77% [at 17.1 µM, percent relative to cAMP agonist control]; in test [5] it was 14.5% [at 30.8 µM].
In the case of `C=CCN(CC=C)Cc1cc(=O)oc2cc(OC)c(Cl)cc12`, the Potency entry in test [1], in test [2] and in test [4] was “inactive” in each case. The activation in [3] was 3.78% [at 17.1 µM, percent relative to cAMP agonist control]; in test [5], 20.9% [at 30.8 µM].
Take `COc1ccc2nc3ccccc3[n+]([O-])c2c1`: the figures for the Potency in [6] and in [2] were 18.3 µM (active) and 79.4 µM (active), respectively. Also, the Potency entry in test [1] and in test [4] was “inactive” throughout. Further, in [3], the activation is 14% [at 17.1 µM, percent relative to cAMP agonist control]. Besides, the activity change, negative = inhibition in test [7] is 32.7% [at 30.8 µM].
For `Cn1c(/C(C#N)=C/c2ccc(-c3ccc(S(N)(=O)=O)cc3)o2)nc2ccccc21`, the Potency result in [6], in test [1], in test [2], in test [3] and in [7] was “inactive” each time. Further, in test [4], the Potency is 95.3 µM (active).
As for `C/C=C/C(=O)Nc1cccc(C2=NOC3(C2)C[C@@H](C(N)=O)N(C(=O)/C(C)=C/C)C3)c1` (stereo partly specified), the Potency result in test [1], in [2], in [3], in [4] and in test [5] was “inactive” each time.
For the compound `CN(C)c1ccc(/C=C(\C#N)C(=O)Nc2nc3c(s2)CCN(Cc2ccccc2)C3)cc1`, the Potency entry in test [6], in [1], in [4] and in [7] was “inactive” throughout. Besides, the Potency in [2] and in [3] was 100 µM (active) each time.
In the case of `O=C1NC(=S)S/C1=C\C=C\c1ccc([N+](=O)[O-])o1`, the Potency in test [1] is 8.49 µM (active). For the same compound, the Potency result in test [2], in test [3], in test [4] and in [5] was “inactive” throughout.
In the case of `COc1cc(CCc2ccccc2)c(C(=O)O)c(O)c1C/C=C(/C)CCC=C(C)C`, the results for the Potency in [1] and in test [4] were 42.6 µM (active) and 75.7 µM (active), respectively. Further, the Potency result in [2], in [3] and in test [5] was “inactive” each time.
With `COc1cc(NC(=O)c2cnc(N)s2)cc(C(=O)Nc2cccc(C(F)(F)F)c2)c1`, the Potency in test [1] was 12.6 µM (active). Further, the Potency result in [2] and in test [4] was “inactive” in each case. In addition, the activation in test [3] is 5.57% [at 17.1 µM, percent relative to cAMP agonist control]; in test [5], 16.6% [at 30.8 µM].
In the case of `Cc1ccc(-c2nnc(Nc3ccc4c(c3)nc(C)n4C)c3ccccc23)cc1`, the Potency result in test [1], in test [2] and in test [4] was “inactive” each time. The activation in [3] was 2.89% [at 17.1 µM, percent relative to cAMP agonist control]; in test [5], 12% [at 30.8 µM].
Regarding `CC(C)c1ccc(NC(=O)COC(=O)C2=COCCO2)cc1`, the Potency result in test [1], in test [2] and in [4] was “inactive” throughout. Further, the activation was -5.53% [at 17.1 µM, percent relative to cAMP agonist control] in test [3] and 17.9% [at 30.8 µM] in test [5].
For `N#C/C(=C\c1ccccn1)c1nc2ccccc2s1`, the Potency entry in [6], in test [2], in test [3], in test [4] and in test [7] was “inactive” throughout. For the same compound, the Potency in test [1] was 19 µM (active).
For `CC(=O)Nc1ccc(N=Cc2c(O)c(C(=O)Nc3ccccc3)cc3ccccc23)cc1`, the Potency in test [6] is 16.3 µM (active). Also, the Potency entry in test [1], in [2] and in test [4] was “inactive” each time. In addition, in [3], the activation is -21% [at 17.1 µM, percent relative to cAMP agonist control]. Further, the activity change, negative = inhibition in test [7] was -16.4% [at 30.8 µM].
As to `C=CCn1cc(C(=O)NCCCOC)c(=O)c2cc(S(=O)(=O)N(CC)CC)ccc21`, the Potency result in test [1], in test [2], in test [3], in test [4] and in test [5] was “inactive” in each case.
In the case of `CCC(Sc1nncn1C)C(=O)Nc1nnc(-c2ccc(Cl)cc2)s1` (stereo unspecified), the Potency result in test [1], in test [2] and in test [4] was “inactive” throughout. In addition, the activation was 5.37% [at 17.1 µM, percent relative to cAMP agonist control] in [3] and -0.401% [at 30.8 µM] in [5].
Turning to `CCOC(=O)N1CCC2CC1c1cc(-c3cccc(OC)c3)ccc12` (stereo unspecified), the Potency entry in [1], in test [2], in test [3], in test [4] and in test [5] was “inactive” each time.
Take `CC1CN(c2nc3ccccc3nc2C(C#N)C(=O)NCc2ccc3c(c2)OCO3)CC(C)O1` (stereo unspecified): the Potency result in test [6], in test [1], in [2], in test [3], in test [4] and in [7] was “inactive” each time.
As to `CC(C)(C)c1c(Cl)c(O)c(-c2ccccc2)c(=O)n1-c1ccccc1`, in test [1], the Potency was 23.9 µM (active). Further, the Potency result in test [2], in test [3], in test [4] and in test [5] was “inactive” in each case.

The record behind these values is PubChem BioAssay (NCATS).
